PubChem BioAssay AID1159580 (chemical genetic matrix, 2015)
In all, about 5,500 compounds went through this assay and about 2,000 (36%) were called active. Roughly 18% stayed inconclusive and do not appear here. Rule as the data show it: active = normalized growth mostly below about 0.91 (no sharp cut-off); inconclusive = no clear call, values can overlap the other calls; inactive = mostly above about 0.92. This is one part of the list.

Experiment: chemical genetic growth profiling, strain panel (AID 1159580);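 also: tested at 20 µM; growth read once vehicle control cultures reached saturation at 30 °C; 1 = growth at the plate median or of vehicle wells; lower values mean less growth of the strain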
Settings: growth OD

Measured: normalized growth

NC(=O)c1ccc[n+]([C@@H]2O[C@H](COP(=O)([O-])OP(=O)(O)OC[C@H]3O[C@@H](n4cnc5c(N)ncnc54)[C@H](O)[C@@H]3O)[C@@H](O)[C@H]2O)c1
inactive: S. cerevisiae deletion strains, locus YJR075W, strain HOC1, stronger effect = lower value 1.02 | S. cerevisiae deletion strains, locus YKL009W, strain mrt4, stronger effect = lower value 0.975 | S. cerevisiae deletion strains, locus YKL068W, stronger effect = lower value 0.987 | S. cerevisiae deletion strains, locus YKL085W, strain MDH1 (second series), stronger effect = lower value 0.986 | S. cerevisiae deletion strains, locus YKL085W, strain MDH1, stronger effect = lower value 0.986 | S. cerevisiae deletion strains, locus YKL160W, strain elf1, stronger effect = lower value 1.06 | S. cerevisiae deletion strains, locus YKL190W, strain CNB1, stronger effect = lower value 0.996 | S. cerevisiae deletion strains, locus YKR001C, strain vps1, stronger effect = lower value 0.997 | S. cerevisiae deletion strains, locus YKR026C, strain gcn3, stronger effect = lower value 1.02 | S. cerevisiae deletion strains, locus YKR091W, strain srl3, stronger effect = lower value 1.02 | S. cerevisiae deletion strains, locus YLL001W, strain dnm1, stronger effect = lower value 1.03 | S. cerevisiae deletion strains, locus YLL026W, stronger effect = lower value 1.02 | S. cerevisiae deletion strains, locus YLL041C, strain sdh2, stronger effect = lower value 1.04 | S. cerevisiae deletion strains, locus YLR027C, strain aat2, stronger effect = lower value 1.03 | S. cerevisiae deletion strains, locus YLR039C, strain RIC1, stronger effect = lower value 0.987 | S. cerevisiae deletion strains, locus YLR058C, strain SHM2, stronger effect = lower value 0.977 | S. cerevisiae deletion strains, locus YLR102C, strain apc9, stronger effect = lower value 0.989 | S. cerevisiae deletion strains, locus YLR113W, strain HOG1, stronger effect = lower value 0.982 | S. cerevisiae deletion strains, locus YLR221C, strain rsa3, stronger effect = lower value 1.04 | S. cerevisiae deletion strains, locus YLR258W, strain gsy2, stronger effect = lower value 1.04 | S. cerevisiae deletion strains, locus YLR262C, strain YPT6 (second series), stronger effect = lower value 1.05 | S. cerevisiae deletion strains, locus YLR262C, strain YPT6, stronger effect = lower value 0.939 | S. cerevisiae deletion strains, locus YLR268W, strain sec22, stronger effect = lower value 1.08 | S. cerevisiae deletion strains, locus YLR320W, strain mms22, stronger effect = lower value 1.03 | S. cerevisiae deletion strains, locus YLR330W, strain CHS5, stronger effect = lower value 0.982 | S. cerevisiae deletion strains, locus YLR342W, strain FKS1 (second series), stronger effect = lower value 0.986 | S. cerevisiae deletion strains, locus YLR342W, strain FKS1, stronger effect = lower value 1.02 | S. cerevisiae deletion strains, locus YLR357W, strain rsc2, stronger effect = lower value 1.05 | S. cerevisiae deletion strains, locus YLR370C, strain arc18, stronger effect = lower value 1.04 | S. cerevisiae deletion strains, locus YLR371W, strain rom2, stronger effect = lower value 0.977 | S. cerevisiae deletion strains, locus YLR384C, strain iki3, stronger effect = lower value 1.04 | S. cerevisiae deletion strains, locus YLR418C, strain cdc73, stronger effect = lower value 1.02 | S. cerevisiae deletion strains, locus YML016C, strain PPZ1, stronger effect = lower value 0.982 | S. cerevisiae deletion strains, locus YML032C, strain rad52, stronger effect = lower value 1.01 | S. cerevisiae deletion strains, locus YML120C, strain ndi1, stronger effect = lower value 1.04 | S. cerevisiae deletion strains, locus YML124C, strain tub3, stronger effect = lower value 0.989 | S. cerevisiae deletion strains, locus YMR058W, strain fet3, stronger effect = lower value 1.04 | S. cerevisiae deletion strains, locus YMR078C, strain ctf18, stronger effect = lower value 0.986 | S. cerevisiae deletion strains, locus YMR125W, strain sto1, stronger effect = lower value 1.06 | S. cerevisiae deletion strains, locus YMR129W, stronger effect = lower value 1.02 | S. cerevisiae deletion strains, locus YMR205C, strain PFK2, stronger effect = lower value 1.04 | S. cerevisiae deletion strains, locus YMR223W, strain ubp8, stronger effect = lower value 0.974 | S. cerevisiae deletion strains, locus YMR231W, strain pep5, stronger effect = lower value 1.04 | S. cerevisiae deletion strains, locus YMR263W, strain SAP30, stronger effect = lower value 1 | S. cerevisiae deletion strains, locus YMR307W, strain GAS1, stronger effect = lower value 0.992 | S. cerevisiae deletion strains, locus YNL067W, strain RPL9B, stronger effect = lower value 1.01 | S. cerevisiae deletion strains, locus YNL071W, strain lat1, stronger effect = lower value 1.03 | S. cerevisiae deletion strains, locus YNL128W, strain TEP1, stronger effect = lower value 0.953 | S. cerevisiae deletion strains, locus YNL153C, strain GIM3, stronger effect = lower value 1.02 | S. cerevisiae deletion strains, locus YNL183C, strain NPR1, stronger effect = lower value 0.969 | S. cerevisiae deletion strains, locus YNL209W, strain ssb2, stronger effect = lower value 1.04 | S. cerevisiae deletion strains, locus YNL233W, strain BNI4, stronger effect = lower value 1.02 | S. cerevisiae deletion strains, locus YNL248C, strain rpa49, stronger effect = lower value 1.07 | S. cerevisiae deletion strains, locus YNL250W, strain rad50, stronger effect = lower value 0.985 | S. cerevisiae deletion strains, locus YNL271C, strain bni1, stronger effect = lower value 0.994 | S. cerevisiae deletion strains, locus YNL298W, strain CLA4, stronger effect = lower value 0.996 | S. cerevisiae deletion strains, locus YNL307C, strain MCK1, stronger effect = lower value 1.01 | S. cerevisiae deletion strains, locus YNL322C, strain KRE1 (second series), stronger effect = lower value 1.03 | S. cerevisiae deletion strains, locus YNL322C, strain KRE1, stronger effect = lower value 0.983 | S. cerevisiae deletion strains, locus YNR049C, strain mso1, stronger effect = lower value 1.02 | S. cerevisiae deletion strains, locus YNR052C, strain pop2, stronger effect = lower value 0.995 | S. cerevisiae deletion strains, locus YOL006C, strain TOP1, stronger effect = lower value 1.01 | S. cerevisiae deletion strains, locus YOL012C, strain htz1 0.903 | S. cerevisiae deletion strains, locus YOL147C, strain pex11, stronger effect = lower value 0.994 | S. cerevisiae deletion strains, locus YOR001W, strain rrp6, stronger effect = lower value 1.05 | S. cerevisiae deletion strains, locus YOR061W, strain CKA2, stronger effect = lower value 0.969 | S. cerevisiae deletion strains, locus YOR069W, strain VPS5, stronger effect = lower value 0.993 | S. cerevisiae deletion strains, locus YOR070C, strain gyp1, stronger effect = lower value 1.02 | S. cerevisiae deletion strains, locus YOR080W, strain dia2, stronger effect = lower value 1.02 | S. cerevisiae deletion strains, locus YOR083W, strain WHI5, stronger effect = lower value 1.06 | S. cerevisiae deletion strains, locus YOR106W, strain vam3, stronger effect = lower value 1.07 | S. cerevisiae deletion strains, locus YOR136W, strain idh2, stronger effect = lower value 0.991 | S. cerevisiae deletion strains, locus YOR144C, strain elg1, stronger effect = lower value 0.991 | S. cerevisiae deletion strains, locus YOR184W, strain ser1, stronger effect = lower value 1 | S. cerevisiae deletion strains, locus YOR231W, strain MKK1, stronger effect = lower value 0.999 | S. cerevisiae deletion strains, locus YOR265W, strain rbl2, stronger effect = lower value 1.02 | S. cerevisiae deletion strains, locus YOR270C, strain vph1, stronger effect = lower value 1.14 | S. cerevisiae deletion strains, locus YOR290C, strain snf2, stronger effect = lower value 1.07 | S. cerevisiae deletion strains, locus YOR316C, strain cot1, stronger effect = lower value 0.988 | S. cerevisiae deletion strains, locus YPL051W, strain arl3, stronger effect = lower value 1.05 | S. cerevisiae deletion strains, locus YPL055C, strain LGE1, stronger effect = lower value 0.997 | S. cerevisiae deletion strains, locus YPL078C, strain atp4, stronger effect = lower value 1.08 | S. cerevisiae deletion strains, locus YPL106C, strain sse1, stronger effect = lower value 1.04 | S. cerevisiae deletion strains, locus YPL240C, strain hsp82, stronger effect = lower value 1.01 | S. cerevisiae deletion strains, locus YPL241C, strain CIN2, stronger effect = lower value 0.984 | S. cerevisiae deletion strains, locus YPL256C, strain CLN2, stronger effect = lower value 0.961 | S. cerevisiae deletion strains, locus YPR119W, strain clb2, stronger effect = lower value 0.993 | S. cerevisiae deletion strains, locus YPR141C, strain kar3, stronger effect = lower value 0.991 | S. cerevisiae deletion strains, locus YPR163C, strain tif3, stronger effect = lower value 1 | S. cerevisiae deletion strains, locus YPR167C, strain met16, stronger effect = lower value 0.998 | S. cerevisiae deletion strains, strain wtn01, stronger effect = lower value 1.03 | S. cerevisiae strains, strain wild type, stronger effect = lower value 0.993
